Reference: PubChem BioAssay (NCI)
About 79,000 compounds went through this panel and 15% of them were active in at least one assay; those are over-represented in the sample as a whole. Cut-off read from the data, not from the text of the source: active = growth inhibition above about 70%; inactive = the rest. Where a SMILES comes first, the peptide text is derived from it. The star is where a group is joined. Boc = CC(C)(C)OC(=O)*; OBn = c1ccc(CO*)cc1

Legend:
[1] = NCI Yeast Anticancer Drug Screen. Data for the rad50 strain (AID 155);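 note: 0% = growth of vehicle-only cultures of the same strain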; details: S. cerevisiae rad50 strain growth inhibition; at 50.0 µM; hits give high values
In short: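 Yeast carrying a defined DNA repair defect were exposed to test compounds, and growth was compared with vehicle-treated controls to give percent inhibition.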

[2] = NCI Yeast Anticancer Drug Screen. Data for the mec2-1 strain (AID 157); details: S. cerevisiae mec2-1 strain, at 50.0 µM, hits give high values
In short: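 Each compound was tested on mec2-1 yeast, a strain altered in DNA damage repair or cell cycle control. Growth inhibition is reported relative to vehicle.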

[3] = NCI Yeast Anticancer Drug Screen. Data for the sgs1 mgt1 strain (AID 161);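 note: 0% = growth of cultures given vehicle only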; details: S. cerevisiae sgs1 mgt1 strain, at 50.0 µM, hits give high values
In short: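 Genetically altered yeast, compound exposure, growth inhibition relative to vehicle.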

[4] = NCI Yeast Anticancer Drug Screen. Data for the cln2 rad14 strain (AID 165);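 note: 0% = growth equal to vehicle treated cultures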; details: S. cerevisiae cln2 rad14 strain, at 50.0 µM, hits give high values
In short: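 Test compounds were added to cln2 rad14 yeast cultures; inhibition of growth was then determined by comparison with vehicle treatment.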

[5] = NCI Yeast Anticancer Drug Screen. Data for the bub3 strain (AID 167); details: S. cerevisiae bub3 mutant strain, at 50.0 µM, hits give high values
In short: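 Compounds were applied to a genetically altered yeast strain carrying a cell-cycle control defect. Growth inhibition was scored against vehicle-treated controls.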

[6] = NCI Yeast Anticancer Drug Screen. Data for the mlh1 rad18 strain (AID 175); details: S. cerevisiae mlh1 rad18 strain growth inhibition; at 50.0 µM; hits give high values
In short: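 Inhibition values reflect reduced growth of mutant yeast versus vehicle-treated controls following compound exposure; the mutations affect DNA damage repair.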

Measured: growth inhibition

CCc1ccccc1NC(=O)C(=O)C(C#N)c1ccccc1Cl (configuration not stated)
inactive: [1] -7.2% | [2] -30.6% | [3] -17.6% | [4] 3.55% | [5] 6.3% | [6] -9.45%

O=S(=O)(Nc1ccc(NS(=O)(=O)c2ccccc2)nc1)c1ccccc1
inactive: [1] 13.8% | [2] -0.55% | [3] 32.1% | [4] -19.9% | [5] 5.3% | [6] -0.75%

OCC1c2ccccc2C(CO)c2c1ccc1ccccc21 (configuration not stated)
inactive: [1] -0.3% | [2] -2.3% | [3] -7.1% | [4] 11.1% | [5] -9.15% | [6] 4.45%

Cc1ccc(CC(=S)N2CCOCC2)cc1
inactive: [1] 19.8% | [2] 24.2% | [3] 10.8% | [4] 10.9% | [5] 25.2% | [6] 16.6%

CCCCCOC(=O)c1cc2ccccc2cc1O
inactive: [1] -3% | [2] -8.05% | [3] -8.95% | [4] -39.6% | [5] 30.1% | [6] -7.8%

O=c1c(O)c(O)c1=O
inactive: [1] 1.3% | [2] -7% | [3] 0.8% | [4] 0.7% | [5] 9.3% | [6] -15.5%

CCCCCNC(=O)C(C)O (configuration not stated)
inactive: [1] 5.6% | [2] -8.3% | [3] -9.7% | [4] -30.5% | [5] -2.2% | [6] 14.6%

Cc1nnc2n(c1=O)CCN2C
inactive: [1] -1.65% | [2] 0.1% | [3] 12.3% | [4] -4.4% | [5] 7.8% | [6] 26.2%

CCOC(=O)/C=C(/OCC)c1cccc(Cl)c1
inactive: [1] 9.4% | [2] -5.95% | [3] 13.8% | [4] 16.3% | [5] 39.4% | [6] -1.85%

O=C(O)CCNc1ncnc2nc[nH]c12
inactive: [1] -65.5% | [2] -13.2% | [3] -33.5% | [4] -34.6% | [5] 24.4% | [6] -19.9%

CC(=O)Oc1ccc2c(OC(C)=O)c(C)cc(OC(C)=O)c2c1
inactive: [1] 26.3% | [2] 5.6% | [3] 20.9% | [4] 3.8% | [5] 19.1% | [6] 24.4%

CN(C)CCCn1cnc2cc(Cl)c(Cl)cc21
inactive: [1] 0.2% | [2] -6.4% | [3] -21% | [4] -0.8% | [5] 9.95% | [6] -0.15%

C[C@]1(CO)[C@H]2CC[C@@]34C=C[C@@](CO)(CC[C@H]3[C@]2(C)CC[C@H]1O)C4
inactive: [1] 5.45% | [2] 1.05% | [3] 39.6% | [4] 6.4% | [5] 11.7% | [6] -48.4%

CC1OC(c2ccccc2)OC1C (configuration not stated)
inactive: [1] 18.6% | [2] -4.65% | [3] -6.9% | [4] -29.9% | [5] -18.9% | [6] 11.8%

CCCCOC(=O)/C=C\C(=O)NC(=O)NC(C)(C)C
inactive: [1] -7.55% | [2] 1.2% | [3] -4.3% | [4] -33.1% | [5] 5.05% | [6] 3.15%

O=C(N/N=C/c1c(O)ccc2ccccc12)c1ccccc1
inactive: [1] 29% | [2] 11.3% | [3] 42.1% | [4] 5% | [5] 16.1% | [6] 26.4%

CCC(=O)CC(=O)C(=O)OC
inactive: [1] 6.25% | [2] 14.6% | [3] -8.45% | [4] -15.7% | [5] 3.5% | [6] 17%

O=C(/C=C/c1ccccc1)NC(=S)Nc1cc(Cl)ccc1O
inactive: [1] 2.55% | [2] 7.8% | [3] 6.25% | [4] 5.5% | [5] 12.7% | [6] 6.85%

CSc1cc(=O)n(C2OC(CO)C(O)C2O)c(=O)[nH]1 (configuration not stated)
inactive: [1] 9.05% | [2] -5.35% | [3] 17.6% | [4] -14.9% | [5] 10.1% | [6] 25.7%

C1OC1CO[C@H]1CO[C@H]2[C@@H]1OC[C@@H]2OCC1CO1 (some centres not stated)
inactive: [1] -9.35% | [2] -2.4% | [3] 8.05% | [4] -30.5% | [5] 18.1% | [6] 2.25%

CCCC(P(c1ccccc1)c1ccccc1)P(=O)(c1ccccc1)c1ccccc1 (configuration not stated)
inactive: [1] 62.7% | [2] 39.2% | [3] 39.1% | [4] 24.9% | [5] 59.4% | [6] 29.1%

CC1OC(OC2C(OC3C[C@@]4(C)C(C[C@H](O)[C@H]5[C@H](C6(C)CCC(C(C)(C)O)O6)CCC54C)[C@]4(C)CC[C@@H](O)C(C)(C)C34)OC(CO)C(O)C2O)C(O)C(O)C1O (some centres not stated) (tested in a mixture with another compound)
inactive: [1] -7.6% | [2] -20.1% | [3] -3.45% | [4] -26.7% | [5] -8.5% | [6] -72.5%

Cc1ccc(NC(=NCCCN(C)C)C(c2ccccc2)c2ccccc2)cc1
inactive: [1] -2.7% | [2] -0.25% | [3] -5.4% | [4] 0.4% | [5] 11.4% | [6] 13.4%

Cc1ccc(N(C)c2cc(=O)n(C)c(=O)[nH]2)cc1C
inactive: [1] 14.4% | [2] 16.2% | [3] 10.3% | [4] 28.3% | [5] 12.4% | [6] 14.4%

CC(C)CC(NC(=O)OC(C)(C)C)C(=O)NC(CC(=O)OCc1ccccc1)C(=O)OCc1ccccc1 (stereo not drawn) (Boc-Leu-Asp(OBn)-OBn; configuration not given here)
inactive: [1] 26.3% | [2] -7.25% | [3] 15.5% | [4] 2.2% | [5] 15.8% | [6] 33.5%

O=C1OC(=O)C(c2ccccc2)=C1c1ccccc1
inactive: [1] 10.6% | [2] 5% | [3] 9.55% | [4] -10.8% | [5] 5.95% | [6] 24.9%

CCOc1ccccc1C(=O)Oc1ccc(C)cc1
inactive: [1] -4.6% | [2] -19.2% | [3] 7.1% | [4] -3.85% | [5] -5.5% | [6] 24.1%

CCNC(=O)C(CC)(CO)CO
inactive: [1] -16.4% | [2] -3.4% | [3] -3.95% | [4] 6.2% | [5] 0.65% | [6] 4.5%

CN=C1c2ccccc2C(=O)c2c1c(O)n(C)c2O
inactive: [1] 3.05% | [2] -8.45% | [3] 0.9% | [4] 1.4% | [5] -2.75% | [6] -1%

CCC1=C(C)C(=O)OC1n1ccc(=O)[nH]c1=O (configuration not stated)
inactive: [1] -11.6% | [2] -2.75% | [3] 2.8% | [4] -37% | [5] -5% | [6] -3.5%

Cn1c(=O)c2ncn(CC3CCCCC3)c2n(C)c1=O
inactive: [1] 6.15% | [2] 11.6% | [3] 5.05% | [4] -5.9% | [5] 2.05% | [6] -4.95%

CC(=O)Nc1cc(F)c2c(c1F)Cc1cc(F)ccc1-2
inactive: [1] 15.1% | [2] 21.9% | [3] 11.7% | [4] -63.4% | [5] 5.15% | [6] 7.95%

COC(=O)CC(c1ccccc1)N1CCOCC1 (configuration not stated)
inactive: [1] -12.3% | [2] 19.4% | [3] -10.2% | [4] -20.4% | [5] 7.35% | [6] 12.8%

Nc1cccc(CC(N)C(=O)O)c1 (configuration not stated)
inactive: [1] -1.95% | [2] -5.55% | [3] -8.7% | [4] -44.1% | [5] -4.5% | [6] 1.7%

COc1cc(C2SC(N)=Nc3c2c(C)nn3C(=O)c2ccccc2O)ccc1O (configuration not stated)
inactive: [1] -4.9% | [2] 24.1% | [3] 22.5% | [4] -1.35% | [5] 40.4% | [6] 16%

CCNC(=O)C1C2C=CC(C2)C1C(=O)NCC (configuration not stated)
inactive: [1] 2.9% | [2] -9.6% | [3] -9.15% | [4] -46% | [5] -5.3% | [6] 0.05%

OCCSCCCCCSCCO
inactive: [1] -2.6% | [2] -7.7% | [3] -7.3% | [4] -2.15% | [5] -7.4% | [6] -15.3%

CCCCCC#CC(=O)OCC
inactive: [1] 0.6% | [2] -0.9% | [3] -6.25% | [4] 10.1% | [5] -11.9% | [6] 15.8%

CCOC(=O)c1cc2cc(Br)ccc2[nH]1
inactive: [1] 2% | [2] -24% | [3] 8.5% | [4] 5.9% | [5] -2.7% | [6] 20.4%

O=C(O)c1cc(C(=O)Nc2cccc3ccccc23)c(C(=O)O)cc1C(=O)Nc1cccc2ccccc12
inactive: [1] 14.6% | [2] 24.1% | [3] 17.6% | [4] -5.4% | [5] 6.4% | [6] 22.8%

SC1CCCN(Cc2ccccc2)C1 (configuration not stated)
inactive: [1] 24.9% | [2] 4.9% | [3] 2.15% | [4] 33.8% | [5] 8.9% | [6] 17.6%

Brc1ccc(Br)c2nc(/C=C/c3ccccc3)ccc12
inactive: [1] 11.8% | [2] 1.85% | [3] -7% | [4] -22.6% | [5] 2.45% | [6] 8.25%
